S2 tox: Viability Counterscreen for Primary qHTS for Inhibitors of ATXN expression | S2 cells (HEK-293 line with an ATXN2-luciferase reporter) viability, CellTiter-Fluor protease fluorescence, 24 h | Potency, µM (top dose mostly 56.7 µM), most hits filed as cytotoxic | 0.49% of 400,000 active; also: potency is read from the fitted curve at half-maximal effect; nearly all actives have a fitted effect of over 40% in size
ATXN2 expr inh: Primary qHTS for Inhibitors of ATXN expression. Potency, µM (top dose mostly 57 µM), for the others: at the highest dose activity change, negative = inhibition, actives largely listed as inhibitors. 0.72% of 360,000 active. HEK-293 ATXN2-luciferase reporter, luminescence, 24 h. AID 1745845, 2022; also: potency is read from the fitted curve at half-maximal effect; % is scaled to controls: 0 for no effect and ±100 for the full control effect; nearly all actives have a fitted effect of over 55% in size
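qHTS (up to 57 uM final) was run with 24 h compound exposure of reporter cells at 37 °C. Each well was multiplexed: SteadyGlo luminescence measured ATXN2-luciferase expression after a fluorogenic Gly-Phe-AFC viability readout (25 uM final).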
USP2a block: qHTS Assay for Inhibitors of Ubiquitin-specific Protease USP2a Using CHOP2 as the Reporter; Ubiquitin carboxyl-terminal hydrolase 2 (Homo sapiens), O75604; USP2 core, Ub-CHOP2 coupled fluorogenic reporter, 485/531; Potency, µM (series often up to 38.3 µM), without a hit: at the top dose activity change, negative = inhibition, hits mostly inhibitors; 0.01% of 330,000 active; AID 463254, 2010;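 also: potency is read from the fitted curve at half-maximal effect; plate controls were DMSO wells for no effect and full inhibition by NEM control for full effect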
Target sequence (O75604 whole entry, looked up): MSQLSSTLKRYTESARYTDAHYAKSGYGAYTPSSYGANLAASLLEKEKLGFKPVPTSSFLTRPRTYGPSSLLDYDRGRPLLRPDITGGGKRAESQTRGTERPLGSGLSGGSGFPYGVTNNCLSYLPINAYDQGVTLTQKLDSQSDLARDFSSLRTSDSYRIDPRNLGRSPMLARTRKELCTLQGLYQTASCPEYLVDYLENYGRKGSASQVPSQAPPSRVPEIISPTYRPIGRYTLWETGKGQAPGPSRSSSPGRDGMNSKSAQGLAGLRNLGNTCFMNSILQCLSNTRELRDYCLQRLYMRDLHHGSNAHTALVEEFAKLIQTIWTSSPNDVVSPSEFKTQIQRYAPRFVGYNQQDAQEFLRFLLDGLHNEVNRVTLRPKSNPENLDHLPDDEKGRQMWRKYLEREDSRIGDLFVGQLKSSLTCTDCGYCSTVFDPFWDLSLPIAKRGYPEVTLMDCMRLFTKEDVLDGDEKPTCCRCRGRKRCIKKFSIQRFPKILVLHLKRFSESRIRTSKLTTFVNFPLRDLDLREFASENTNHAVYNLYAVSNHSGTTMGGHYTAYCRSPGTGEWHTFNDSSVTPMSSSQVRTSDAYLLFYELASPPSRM
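Deubiquitinase activity read as fluorescence (485/531 nm) after Ub-CHOP2 cleavage activates the enterokinase reporter on its substrate; USP2 core 10nM, Ub-CHOP2 and substrate 25nM each, 30min compound preincubation then 60min RT; data normalized to NEM, curves fitted.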
IL1B secr inh: qHTS for Inhibitors of Inflammasome Signaling: IL-1-beta AlphaLISA Primary Screen. THP-1 LPS/ATP IL-1B secretion, AlphaLISA, 16 h; active compounds read low. activity change, % at 57.5 µM. 4.7% of 360,000 active. AID 743279, 2014; in the data active = activity change below about -50%; inconclusive = mostly about -30% to -49%; also: % is scaled to controls: 0 for no effect and ±100 for the full control effect
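Secreted IL-1B measured by AlphaLISA bead assay after 16 h compound exposure of THP-1 cells; compounds (final up to 57.5 uM) added 1 h before LPS (250 ng/mL) and ATP (1.25 mM) stimulation; lower signal means less secretion.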
USP1-UAF1 inh: Inhibitors of USP1/UAF1: Primary Screen; AID 743255, 2014; Potency, µM (doses to about 57.1 µM), without a hit: at the top dose activity change, negative = inhibition, hits mostly inhibitors; recombinant USP1/UAF1, Ub-Rhodamine cleavage fluorescence; Ubiquitin carboxyl-terminal hydrolase 1 (Homo sapiens), O94782; 0.23% of 390,000 active; also: potency is read from the fitted curve at half-maximal effect; % is scaled to controls: 0 for no effect and ±100 for the full control effect; nearly all actives have a fitted effect of over 60% in size
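1 nM enzyme complex + cpd, 15 min RT; start with Ub-Rho 150nM final; kinetic fluorescence ex 480/em 540, 6 reads q60 s. Buffer 50mM HEPES pH 7.8, 0.5mM EDTA, 0.1 mg/ml BSA, 1mM TCEP, 0.01% Tween-20.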
The depositor's hits bear a star. Shown are actives, neighbours in structure and some others; about 4.8% of the full set was active somewhere. Unless noted, calls follow the shape of the dose curve; as a rule, active = well fitted curve in the direction sought with a large enough effect; inconclusive = small, poorly fitted or top-dose-only effect, or another doubt; inactive = no such curve, though single readings can be large; an effect the other way counts as inactive or inconclusive.

Screening CC1=CC(=O)C=C(C)C1=NOS(=O)(=O)c1ccccc1 returned S2 tox inconclusive, ATXN2 expr inh inconclusive, USP2a block -1%, IL1B secr inh -118* and USP1-UAF1 inh -24%.
For CCOc1ccc(CCN2C(=O)C(=O)N([C@@H](CC(C)C)CN3CCC[C@@H]3CN3C(=O)C(=O)NC[C@@H]3Cc3ccccc3)C[C@@H]2Cc2ccc(O)cc2)cc1 the results were S2 tox inconclusive, ATXN2 expr inh -12%, IL1B secr inh -52* and USP1-UAF1 inh -19%.
For O=C(Nc1cccc(C(F)(F)F)c1)c1sc(Cl)nc1C(F)(F)F the results were S2 tox inconclusive, ATXN2 expr inh -37%, USP2a block -1%, IL1B secr inh -103* and USP1-UAF1 inh -9%.
`Cn1c(SCc2ccc(C#N)cc2Cl)nc2ccccc21` gave S2 tox inactive, ATXN2 expr inh 116%, USP2a block 2%, IL1B secr inh -71* and USP1-UAF1 inh -25%.
`CC(C)(C)NC(=O)NC(=O)CN1CCCCCCC1` gave S2 tox inactive, ATXN2 expr inh 2%, USP2a block 3%, IL1B secr inh 20 and USP1-UAF1 inh 0%.
CC(C)(C)c1ccc(-c2nc(C#N)c(NCCCn3ccnc3)o2)cc1 was read as S2 tox inactive, ATXN2 expr inh 11%, USP2a block -2%, IL1B secr inh -95* and USP1-UAF1 inh 2%.
COc1ccc(-c2nnc(OCc3ccccc3)c3ccccc23)cc1 was read as S2 tox inactive, ATXN2 expr inh -3%, USP2a block 5%, IL1B secr inh -87* and USP1-UAF1 inh -8%.
Screening CCOC(=O)c1ccccc1NC(=O)Nc1cc2c(cc1N1CCCCC1)n(C)c(=O)n2C returned S2 tox inactive, ATXN2 expr inh 2% and USP1-UAF1 inh -3%.
Screening CSc1nc(NS(=O)(=O)c2ccc(F)cc2F)nn1C returned S2 tox inactive, ATXN2 expr inh -4%, USP2a block 2%, IL1B secr inh 15 and USP1-UAF1 inh -22%.
`COc1ccccc1/C=C/CN1CCCC(CO)(Cc2cccc(Cl)c2)C1` (stereo not drawn) gave S2 tox inactive, ATXN2 expr inh inconclusive, USP2a block -5%, IL1B secr inh -70* and USP1-UAF1 inh inconclusive.
Screening COc1ccc(-[n+]2c(C)cc(/C=C3\Sc4ccccc4N3C)cc2C)cc1 returned S2 tox inconclusive, ATXN2 expr inh inconclusive, USP2a block 6%, IL1B secr inh -94* and USP1-UAF1 inh -9%.
For Cn1cccc1C(=O)NC(=O)COC(=O)c1ccc(S(C)(=O)=O)c([N+](=O)[O-])c1 the results were S2 tox inconclusive, ATXN2 expr inh inconclusive, USP2a block 0%, IL1B secr inh -95* and USP1-UAF1 inh -12%.
For N/C(=N\OC(=O)c1ccccc1Cl)c1ccc(Cl)cc1 the results were S2 tox inactive, ATXN2 expr inh 111%, USP2a block 0%, IL1B secr inh 24 and USP1-UAF1 inh -15%.
`Cc1ccc(NC(=O)CCl)c(C)c1` gave S2 tox inconclusive, ATXN2 expr inh inconclusive, USP2a block 0%, IL1B secr inh -99* and USP1-UAF1 inh -1%.
`COc1ccccc1C(=O)Nc1ccc(-c2cc(C(F)(F)F)nn2-c2ccccc2)cc1` gave USP1-UAF1 inh -30%.
`COC(=O)C[C@@H]1CC[C@H](NC(=O)Nc2ccc(OC)cc2)[C@@H](CO)O1` gave IL1B secr inh -57*.
For COc1cccc(C(C)(O)c2nc(-c3cnn(C)c3)cs2)c1 (stereo not drawn) the results were S2 tox inactive, ATXN2 expr inh 1% and IL1B secr inh -11.
For O=C(CCCn1c(SCC(=O)NCC2CCCO2)nc2ccccc2c1=O)NCc1ccccc1 (stereo not drawn) the results were S2 tox inactive, ATXN2 expr inh 5%, USP2a block 3%, IL1B secr inh -27 and USP1-UAF1 inh 1%.
Cc1nc([N+](=O)[O-])c(NCCO)n1Cc1ccccc1 was read as S2 tox inactive, ATXN2 expr inh 23%, USP2a block -9%, IL1B secr inh -4 and USP1-UAF1 inh 2%.
Cc1ccc(/C=N/Nc2ccccn2)s1 was read as S2 tox inactive, ATXN2 expr inh 66%, USP2a block 2%, IL1B secr inh -9 and USP1-UAF1 inh -12%.
`O=C(Nc1ccc2nc3n(c(=O)c2c1)CCCCC3)c1c(F)ccc([N+](=O)[O-])c1F` gave ATXN2 expr inh 7.1µM*, USP2a block 1%, IL1B secr inh -102* and USP1-UAF1 inh -18%.
For CCCC[C@@H]1Cc2[nH][nH]c(=O)c2[C@H](c2ccc3ccccc3c2)O1 the results were S2 tox inactive, ATXN2 expr inh 3% and IL1B secr inh -12.
Screening C=C1C(=O)OC2CC1C(O)CC(C)=CCCC(C)=CC(O)CC2C (stereo not drawn) returned ATXN2 expr inh inconclusive, IL1B secr inh -103* and USP1-UAF1 inh -9%.
`C(=N\Nc1ccc2nncn2n1)/c1ccco1` gave S2 tox inactive, ATXN2 expr inh 15%, USP2a block 2%, IL1B secr inh 35 and USP1-UAF1 inh -2%.
`CCOc1ccc(-n2cc(-c3ccccc3)c3c(NCc4ccc(F)cc4)ncnc32)cc1` gave USP1-UAF1 inh -4%.
For O=C1COc2ccc(C(=O)COC(=O)c3ccc([N+](=O)[O-])cc3Cl)cc2N1 the results were S2 tox inactive, ATXN2 expr inh -3%, USP2a block 1%, IL1B secr inh 8 and USP1-UAF1 inh -21%.
COc1cccc(CNC(=O)c2cc3c(cc2Cl)N2CCCCCC2=NS3(=O)=O)c1 was read as S2 tox inconclusive, ATXN2 expr inh -7%, USP2a block 1%, IL1B secr inh 6 and USP1-UAF1 inh -17%.
COC(=O)Cn1cnc2c(Cl)nc(F)nc21 was read as S2 tox inactive, ATXN2 expr inh -9%, USP2a block 2%, IL1B secr inh -90* and USP1-UAF1 inh -21%.
`O=C(CCCCCNc1nc(=S)[nH]c2ccccc12)NCCc1ccc(Cl)cc1` gave S2 tox inactive, ATXN2 expr inh inconclusive, USP2a block -8%, IL1B secr inh -1 and USP1-UAF1 inh -8%.
